Laboratory results from PubChem BioAssay AID1159580 (chemical genetic matrix, 2015).
About 2,000 (36%) of roughly 5,500 compounds were called active. About 18% were inconclusive and are not listed. Some of the results follow. Values without a mark were called inactive. No stated cut-off is given here; in the data, active means normalized growth mostly below about 0.91 (no sharp cut-off); inconclusive means no clear call, values can overlap the other calls; inactive means mostly above about 0.92.

Assay: chemical genetic growth profiling, strain panel (AID 1159580);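 further: tested at 20 µM; growth read once vehicle control cultures reached saturation at 30 °C; 1 = growth at the plate median or of vehicle wells; lower values mean less growth of the strain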
Settings: growth OD
[1] = S. cerevisiae deletion strains, locus YAL013W, strain DEP1, active compounds read low
[2] = S. cerevisiae deletion strains, locus YDR150W, strain NUM1, active compounds read low
[3] = S. cerevisiae deletion strains, locus YHR030C, strain SLT2, active compounds read low
[4] = S. cerevisiae deletion strains, locus YJR075W, strain HOC1, active compounds read low
[5] = S. cerevisiae deletion strains, locus YMR307W, strain GAS1, active compounds read low
[6] = S. cerevisiae deletion strains, locus YNL153C, strain GIM3, active compounds read low
[7] = S. cerevisiae deletion strains, locus YNL322C, strain KRE1, active compounds read low
[8] = S. cerevisiae deletion strains, locus YPL055C, strain LGE1, active compounds read low
[9] = S. cerevisiae deletion strains, locus YAL040C, strain CLN3, active compounds read low
[10] = S. cerevisiae deletion strains, locus YDR363W, strain ESC2, active compounds read low
[11] = S. cerevisiae deletion strains, locus YER002W, strain NOP16, active compounds read low
[12] = S. cerevisiae deletion strains, locus YNL175C, strain NOP13, active compounds read low
[13] = S. cerevisiae deletion strains, locus YNL197C, strain WHI3, active compounds read low
[14] = S. cerevisiae deletion strains, locus YNL224C, strain SQS1, active compounds read low
[15] = S. cerevisiae deletion strains, locus YOR083W, strain WHI5 (second series), active compounds read low

Question: What does the source list for `CN(C(=O)Nc1ccccc1)n1cnc2ccccc2c1=O`?
Answer: normalized growth [1]: 0.999; normalized growth (S. cerevisiae deletion strains, locus YBR229C, strain ROT2, active compounds read low): 1.03; normalized growth (S. cerevisiae deletion strains, locus YDL101C, strain DUN1, active compounds read low): 1; normalized growth (S. cerevisiae deletion strains, locus YDL134C, strain PPH21, active compounds read low): 1.03; normalized growth [2]: 0.917; normalized growth (S. cerevisiae deletion strains, locus YEL061C, strain CIN8, active compounds read low): 1.02; normalized growth (S. cerevisiae deletion strains, locus YGR078C, strain PAC10, active compounds read low): 1.01; normalized growth [3]: 1.01; normalized growth (S. cerevisiae deletion strains, locus YHR087W, strain rtc3, active compounds read low): 0.994; normalized growth (S. cerevisiae deletion strains, locus YJL187C, strain SWE1, active compounds read low): 1.01; normalized growth (S. cerevisiae deletion strains, locus YJR043C, strain POL32, active compounds read low): 0.998; normalized growth [4]: 1.04; normalized growth (S. cerevisiae deletion strains, locus YKL190W, strain CNB1, active compounds read low): 1.01; normalized growth (S. cerevisiae deletion strains, locus YLR039C, strain RIC1, active compounds read low): 1; normalized growth (S. cerevisiae deletion strains, locus YLR058C, strain SHM2 (second series), active compounds read low): 1.02; normalized growth (S. cerevisiae deletion strains, locus YLR085C, strain ARP6, active compounds read low): 1.04; normalized growth (S. cerevisiae deletion strains, locus YLR262C, strain YPT6, active compounds read low): 1.01; normalized growth (S. cerevisiae deletion strains, locus YML094W, strain GIM5, active compounds read low): 1.03; normalized growth (S. cerevisiae deletion strains, locus YMR219W, strain ESC1, active compounds read low): 1.01; normalized growth (S. cerevisiae deletion strains, locus YMR263W, strain SAP30, active compounds read low): 0.994; normalized growth [5]: 0.98; normalized growth [6]: 1.01; normalized growth (S. cerevisiae deletion strains, locus YNL298W, strain CLA4 (second series), active compounds read low): 1; normalized growth [7]: 1.01; normalized growth (S. cerevisiae deletion strains, locus YNR030W, strain Alg12, active compounds read low): 1.01; normalized growth [8]: 1.05; normalized growth (S. cerevisiae deletion strains, locus YPL241C, strain CIN2, active compounds read low): 1.02; normalized growth (S. cerevisiae deletion strains, locus YPR135W, strain CTF4, active compounds read low): 1; normalized growth (S. cerevisiae strains, strain wild type, active compounds read low): 1.01

Question: Which results are given for `CCCCCCC(C)(C)c1ccc([C@@H]2C[C@H](O)CC[C@H]2CCCO)c(O)c1`?
Answer: normalized growth [1]: 1.01; normalized growth [9]: 0.993; normalized growth [2]: 0.986; normalized growth [10]: 1.02; normalized growth [11]: 0.977; normalized growth [5]: 1.01; normalized growth [6]: 0.716 (active); normalized growth [12]: 0.915; normalized growth [13]: 0.944; normalized growth [14]: 0.922; normalized growth [7]: 1.01; normalized growth [15]: 0.897; normalized growth [8]: 0.998

Question: Which normalized growth [1] does the source give for `CCCCCN(CCCCC)C(=O)C(CCC(=O)O)NC(=O)c1ccc(Cl)c(Cl)c1` (centres undefined) here?
Answer: The normalized growth was 1.01.

Question: What about the normalized growth [9] of the same compound?
Answer: The normalized growth was 1.

Question: What about the normalized growth (S. cerevisiae deletion strains, locus YCL061C, strain MRC1 (second series), active compounds read low) of the same compound?
Answer: The normalized growth was 1.

Question: What about the normalized growth [2] of the same compound?
Answer: The normalized growth was 0.993.

Question: And the normalized growth [10]?
Answer: Its normalized growth is 1.03.

Question: And the normalized growth [11]?
Answer: Its normalized growth is 0.991.

Question: What about the normalized growth [3] of the same compound?
Answer: Its normalized growth is 0.993.

Question: What about the normalized growth (S. cerevisiae deletion strains, locus YHR079C, strain IRE1, active compounds read low) of the same compound?
Answer: The normalized growth was 0.986.

Question: What about the normalized growth (S. cerevisiae deletion strains, locus YJL095W, strain BCK1, active compounds read low) of the same compound?
Answer: The normalized growth was 1.01.

Question: What about the normalized growth (S. cerevisiae deletion strains, locus YJR066W, strain TOR1, active compounds read low) of the same compound?
Answer: Its normalized growth is 0.97.

Question: What about the normalized growth [4] of the same compound?
Answer: Its normalized growth is 1.02.

Question: And the normalized growth (S. cerevisiae deletion strains, locus YLR113W, strain HOG1, active compounds read low)?
Answer: The normalized growth was 0.952.

Question: And the normalized growth [5]?
Answer: Its normalized growth is 0.992.

Question: And the normalized growth (S. cerevisiae deletion strains, locus YNL128W, strain TEP1, active compounds read low)?
Answer: The normalized growth was 0.963.

Question: What about the normalized growth [12] of the same compound?
Answer: The normalized growth was 0.995.

Question: What about the normalized growth (S. cerevisiae deletion strains, locus YNL183C, strain NPR1, active compounds read low) of the same compound?
Answer: The normalized growth was 0.949.

Question: And the normalized growth [13]?
Answer: Its normalized growth is 0.986.

Question: What about the normalized growth [14] of the same compound?
Answer: Its normalized growth is 0.985.

Question: What about the normalized growth [15] of the same compound?
Answer: The normalized growth was 0.95.

Question: What about the normalized growth (S. cerevisiae deletion strains, locus YOR231W, strain MKK1, active compounds read low) of the same compound?
Answer: Its normalized growth is 0.983.

Question: What about the normalized growth [8] of the same compound?
Answer: Its normalized growth is 0.983.

Question: And the normalized growth (S. cerevisiae deletion strains, locus YPL256C, strain CLN2, active compounds read low)?
Answer: Its normalized growth is 0.987.
